Data reported in PubChem BioAssay (NCI).
The panel holds about 79,000 compounds, 15% with a hit somewhere; the sample as a whole holds those more often. A number with no mark means an inactive call. Active and inactive are the calls of the source. No stated cut-off is given here; in the data, active means growth inhibition above about 70%; inactive means the rest.

What was measured:
[1] = NCI Yeast Anticancer Drug Screen. Data for the rad50 strain (AID 155);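 further: 0% = growth of vehicle-only cultures of the same strain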; settings: S. cerevisiae rad50 strain growth inhibition, stronger effect = higher value; at 50.0 µM unless noted
Summary of the method: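 Readout: growth inhibition relative to vehicle-treated cultures. Compound exposure was carried out in a genetically defined yeast strain deficient in DNA damage repair.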

[2] = NCI Yeast Anticancer Drug Screen. Data for the mec2-1 strain (AID 157); settings: S. cerevisiae mec2-1 strain, stronger effect = higher value; at 50.0 µM unless noted
Summary of the method: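 Compounds were applied to mec2-1 yeast cells. Their growth was then compared with that of vehicle-treated cultures to give growth inhibition.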

[3] = NCI Yeast Anticancer Drug Screen. Data for the sgs1 mgt1 strain (AID 161);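 further: 0% = growth of cultures given vehicle only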; settings: S. cerevisiae sgs1 mgt1 strain, stronger effect = higher value; at 50.0 µM unless noted
Summary of the method: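 Compounds are added to genetically altered yeast, and growth is compared with cultures given vehicle alone to give percent inhibition.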

[4] = NCI Yeast Anticancer Drug Screen. Data for the cln2 rad14 strain (AID 165);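 further: 0% = growth equal to vehicle treated cultures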; settings: S. cerevisiae cln2 rad14 strain, stronger effect = higher value; at 50.0 µM unless noted
Summary of the method: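 Strain: cln2 rad14 yeast, altered in cell cycle control and DNA damage repair. Read-out: growth inhibition vs vehicle.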

[5] = NCI Yeast Anticancer Drug Screen. Data for the bub3 strain (AID 167); settings: S. cerevisiae bub3 mutant strain, stronger effect = higher value; at 50.0 µM unless noted
Summary of the method: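 Readout: yeast growth inhibition, expressed relative to vehicle-only wells. The test organism is a mutant strain from a panel with lesions in DNA repair or checkpoint genes.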

[6] = NCI Yeast Anticancer Drug Screen. Data for the mlh1 rad18 strain (AID 175); settings: S. cerevisiae mlh1 rad18 strain growth inhibition, stronger effect = higher value; at 50.0 µM unless noted
Summary of the method: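 A repair-deficient yeast strain is exposed to test compound, and growth is scored relative to vehicle-treated controls.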

SMILES	growth inhibition [1]	growth inhibition [2]	growth inhibition [3]	growth inhibition [4]	growth inhibition [5]	growth inhibition [6]
COc1ccc(-c2cc(=O)c3c(O)c(O)c(OC)cc3o2)cc1O	-5.15%	-28.6%	-55.9%	-8.4%	-2.6%	-18.3%
O=C(O)COc1ccc(NC(=O)COc2ccc(Cl)c(Cl)c2)cc1	8.8%	-10%	-28.9%	-30.1%	2.75%	15.1%
CCOC(=O)C(C)NC(=O)C(C)NC(=O)C(C)NC(=O)C(C)NC(=O)C(C)NC(=O)OCc1ccccc1 (stereo unspecified)	87.1% (active)	85.8% (active)	7.15%	-0.35%	15.7%	-46.8%
CCCCCC1CC(=O)NC1C(=O)O (stereo unspecified)	-2.75%	1.25%	-10.8%	-8.8%	-1.15%	-8.95%
Cc1ccc(S(=O)(=O)N2CCCSCC2)cc1	-11.6%	-6.7%	-17.5%	-6.95%	-11.6%	-16.1%
O=[N+]([O-])c1ccc(N(CCO)CCO)cc1	1.05%	-12.8%	-1.75%	9.25%	-6.4%	-17.1%
CCOC(=O)c1nc2ccccc2nc1NCc1cc(OC)c(OC)c(OC)c1	-14.9%	-11.9%	-10.8%	5.65%	-7.9%	-29.4%
CC1=C2CC3=C(C)C(=O)O[C@H]3C[C@@H](C)[C@@H]2CC1	15.2%	9.9%	26%	1.15%	33.8%	2.45%
O.O.O=S(=O)(O)C(F)(F)F.[NH2-].[NH2-].[NH2-].[NH2-].[Ru+3]	-17.8%	1.8%	-27%	-16.9%	-27.4%	-11.6%
COc1cc2c(cc1OC)[C@H](c1cc(OC)c3c(c1)OCO3)[C@H]1C(=O)OCC1C2 (stereo partly specified)	11.4%	-0.1%	0.2%	4.85%	30.6%	15.4%
Nc1nnc2nc(CC(=O)c3cccc([N+](=O)[O-])c3)/c(=C/C(=O)c3cccc([N+](=O)[O-])c3)n12	33.5%	18.7%	12.2%	7.45%	-4.8%	22.8%
O=c1[nH]c2nc3ccccc3c(=O)n2nc1Cc1ccccc1	-15.7%	-19.6%	-8.6%	-2.05%	-13.3%	0.7%
O=C1CCC(c2nc3ccccc3[nH]2)N1Cc1ccccc1 (stereo unspecified)	13.9%	2.3%	18.1%	4.35%	6.4%	18.9%
O=c1cc(N2CCOCC2)n2ccccc2n1	-4.4%	-4.15%	8%	-20.6%	-8.35%	8.1%
O=C(OCC(OC(=O)c1ccccc1)C1OCOC2COCOC21)c1ccccc1 (stereo unspecified)	3.35%	-1.3%	-5.6%	-24.2%	0.45%	11.4%
COc1ccc(/C=N/NC(=O)c2sc(=S)n(-c3ccccc3)c2N)cc1	2.9%	-0.45%	-40.1%	-16.9%	-17.1%	-7.5%
CS(=O)(=O)OC1Cc2ccccc2C1	12.6%	-0.3%	-2.35%	-6.1%	-5%	9.9%
CCc1ccc(NC(=O)c2ccc(Cl)cc2Cl)cc1	4.9%	34.5%	7.7%	2.95%	11.8%	0.95%
CCCCN(CCCC)C(=N)c1ccccc1C	4.8%	-13.9%	10.9%	-23.6%	1.55%	-3.35%
CN(C)c1cccc2c(S(=O)(=O)NCCCNCCN)cccc12	7.6%	-18.4%	-20.9%	24.4%	-21.2%	-6.6%
CN1C(=O)N(C2CCCCC2)C(=O)C(C)(CN2CCCCC2)C1=O (stereo unspecified)	12.7%	14.1%	12.2%	17.6%	-5.25%	12.2%

SMILES	growth inhibition [1]	growth inhibition [2]	growth inhibition [3]	growth inhibition [4]	growth inhibition [5]	growth inhibition [6]
FC(F)(F)c1ccc(C2=CCCCC2)cc1	24.1%	6.45%	4.45%	24.5%	-18.6%	13.2%
COc1ccc2ncccc2c1[N+](=O)[O-]	-5.55%	-44.3%	-5.8%	-14.5%	-23.4%	-18.6%
OC(c1ccccc1)c1ccc(C(O)c2ccccc2)cc1 (stereo unspecified)	-14.2%	-19.1%	-8.85%	33.3%	5.5%	-8.75%
CCc1ccccc1NC(=O)C(=O)CC(=O)c1sc(Nc2ccccc2Cl)nc1C	6.25%	6.15%	26%	-16.6%	-2.65%	15.1%
Cc1ccc2nc(=O)c3cccnc3n2c1	25.9%	31.1%	29.9%	5.1%	23.8%	12.8%
CCCCCC[P+](c1ccccc1)(c1ccccc1)c1ccccc1	97.7% (active)	98.4% (active)	98% (active)	95% (active)	96.1% (active)	97.8% (active)
Clc1cccc(C2SCc3nc4ccccc4n32)c1 (stereo unspecified)	17%	-3.95%	46.1%	15.3%	5.9%	32.1%
CC(C)=CC(=O)CC1(C)CCC(c2ccoc2)O1 (stereo unspecified)	-18.8%	-32.9%	-11.6%	14%	6.35%	-16%
O=C1N=C2Sc3ccc4ccccc4c3N2C1=O	21.2%	2.55%	24.1%	20.4%	5.5%	11.2%
CCOC(=O)C1=C(C)NC(c2ccco2)=C(C#N)C1c1cccc([N+](=O)[O-])c1 (stereo unspecified)	59.8%	33.4%	66%	68.7%	63.6%	70.8% (active)
O=C1C(O)=C(O)C(Br)=C/C1=C(/c1ccccc1S(=O)(=O)O)c1cc(Br)c(O)c(O)c1O	9.65%	6.9%	15.5%	1.8%	-0.2%	18.4%
c1ccc(C2c3ccccc3CN2c2ccccc2)cc1 (stereo unspecified)	25.4%	6.2%	11.4%	9.4%	23.1%	2.35%
Cc1nc2ccccc2c2ccc([N+](=O)[O-])cc12	13.5%	4.45%	0.25%	-31.1%	-4.6%	12.3%
O=S(=O)(Cl)c1ccc(Cl)cc1	-4.6%	13.1%	6.8%	1.5%	-16.6%	-7.25%
CCCCCCCCCCCCCCCCC(C#N)C(=O)O (stereo unspecified)	-14.4%	0.95%	-18.2%	-1%	-22.8%	-18.9%
Nn1c(NNC(=O)C(=O)Nc2cc(Cl)c(Cl)cc2Cl)n[nH]c1=S	-6.05%	-16.1%	-6.45%	23.8%	19.2%	1.4%
NC(Cc1cc(Br)c(Oc2ccc(O)cc2)c(Br)c1)C(=O)O (stereo unspecified)	19.8%	12.8%	-9.1%	-0.55%	2.55%	20.9%
CCN(CC)c1ccc(/C=N/Nc2cc(C)nc3ccc(C4CCCCC4)cc23)cc1	25.8%	4.3%	21.1%	3.15%	-2.35%	44.9%
C=C1CC(C2OCOC3COCOC32)OC1=O (stereo unspecified)	-44.1%	-12.9%	-14.8%	-22.6%	17.2%	-2.1%
CC(=O)c1ccc([N+](=O)[O-])[nH]1	-16.4%	23.1%	-32.9%	-3.8%	-3.95%	-5.1%
